Screening results deposited in PubChem by National Center for Advancing Translational Sciences (NCATS).
Mito fusion act = blocks mitochondrial division or promotes mitochondrial fusion; S. cerevisiae fusion-defective mutant growth rescue, CellTiterGlo 48 h; Potency, µM (highest dose often 46.1 µM), for the others: top-dose growth rescue (activation), most hits filed as activators; hit rate 0.23% among 320,000; AID 485298; further: % of control where 0% means no effect; nearly all actives have a fitted effect of over 45% in size
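Read-out: ATP-based luminescence (CellTiterGlo, 10 min ambient) reporting growth of fusion-defective ts yeast after 48 hours at 37C on glycerol/ethanol YPEG medium in the presence of compound.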
aSyn rescue = inhibitors of alpha-synuclein toxicity in yeast; Yeast expressing alpha-synuclein, growth rescue, BacTiter-Glo, 24 h; Potency, µM (titrated, usually from 46.1 µM), inactives show at the highest dose growth rescue (activation), actives largely listed as activators; hit rate 0.14% among 370,000; AID 652106; further: % of control where 0% means no effect; nearly all actives have a fitted effect of over 65% in size
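Rescue of yeast growth: cells expressing toxic alpha-synuclein, induced in galactose at OD600 0.02, incubated with compound 24 h at 30 C. ATP luminescence quantified growth; inhibitors of toxicity appear as activators.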
FUS suppressor = suppressors of FUS proteinopathy in yeast | S. cerevisiae FUS-expressing, growth rescue, OD600, 24 h | Potency, µM (highest dose often 76.6 µM), hits mostly activators | hit rate 0.24% among 390,000 | AID 1347120;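 further: plate controls were DMSO vehicle for no effect and reference control for full effect; nearly all actives have a fitted effect of over 55% in size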
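Yeast FUS proteinopathy model; galactose-induced FUS (2%), starting OD 0.005. Cpds in dilution series, 24hr, 30C, 99% humidity. Abs 600 nm growth. Pos ctrl CP55940 (top 92uM final); neg ctrl DMSO.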
TDP43 rescue = TDP-43 toxicity inhibition in yeast; TDP-43 expressing yeast growth rescue, BacTiter-Glo, 24 h; Potency, µM (highest dose often 46.1 µM), for the others: at the top dose growth rescue (activation), most hits filed as activators; hit rate 1.8% among 410,000; further: % of control where 0% means no effect; nearly all actives have a fitted effect of over 50% in size
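Yeast expressing TDP-43 (pregrown in raffinose, seeded at OD600=0.02 in galactose medium) exposed to compounds 24 hr at 30 deg C. Growth read by BacTiter-Glo luminescence; rescue of toxicity appears as increased signal.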
Abeta rescue = restores growth of yeast expressing A-beta42 peptide | yeast expressing A-beta42, growth rescue, OD600, 48 h; response scale: 0% DMSO, 100% iron-clioquinol control | Potency, µM (top dose mostly 46.1 µM), usual class: activators | hit rate 0.063% among 410,000 | AID 1347071; further: nearly all actives have a fitted effect of over 55% in size
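Yeast growth medium received pinned compounds, then yeast cells expressing toxic A-beta were added; plates incubated at 30 C for 48 hr. Growth read as absorbance at 600 nm, normalized to DMSO and equimolar FeCl3 plus clioquinol controls.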
* marks the source's active call; other numbers are inactive results; [ ] = dose if it differs, or a comment. Rows were chosen to be rich in hits. Some 2.2% of all compounds tested hit in one or more screens of this group. The call rests on the fitted dose curve; in most records, active means well fitted curve in the direction sought with a large enough effect; inconclusive means small, poorly fitted or top-dose-only effect, or another doubt; inactive means no such curve, though single readings can be large; an effect the other way counts as inactive or inconclusive. Potency means the concentration at half of the fitted maximal effect.

What do the screens show for `CC1=C(C(=O)N(C(C)C)C(C)C)CC(CC(=O)NCC2CCCCC2)C(=O)N1Cc1ccc(C(C)(C)C)cc1` (stereo not given)?
FUS suppressor: inconclusive; TDP43 rescue: 37µM*

How did CC(C)(C)c1ccc(OCC(=O)NNC(=S)NC(=O)c2ccccc2[N+](=O)[O-])c(Br)c1 do in these assays?
Mito fusion act: -10%; aSyn rescue: inconclusive; FUS suppressor: inactive; TDP43 rescue: 18µM*; Abeta rescue: inactive

What do the screens show for `O=C(Nc1ccsc1C(=O)NC1CC1)c1ccccc1`?
Mito fusion act: 14%; aSyn rescue: -11%; FUS suppressor: inactive; TDP43 rescue: 13µM*; Abeta rescue: inactive

How did CCn1cc(C(c2ccccc2)C(C(C)=O)[N+](=O)[O-])c2ccccc21 (stereo not given) do in these assays?
Mito fusion act: 5%; aSyn rescue: 8%; FUS suppressor: inactive; TDP43 rescue: -1%; Abeta rescue: inactive

How did Cc1[nH]c2ccccc2c1C(C[N+](=O)[O-])c1cccs1 (stereo not given) do in these assays?
Mito fusion act: 10%; aSyn rescue: 19%; FUS suppressor: inactive; TDP43 rescue: inconclusive; Abeta rescue: inactive

Results for O=C(Cc1ccccc1)NC(=S)Nc1ccc(OC(F)F)cc1 ?
Mito fusion act: 0%; aSyn rescue: -7%; FUS suppressor: inactive; TDP43 rescue: 25%; Abeta rescue: 11µM*

Results for COc1ccc(Nc2nc(C)c3ccccc3n2)cc1 ?
Mito fusion act: 1%; aSyn rescue: 1%; FUS suppressor: inactive; TDP43 rescue: 0%; Abeta rescue: inactive

What do the screens show for `COc1ccc2c(c1)C1=NN(/C(C)=C/C(C)=O)C(c3cccc(F)c3)C1CC2` (stereo not given)?
Mito fusion act: 18µM*; aSyn rescue: 5%; FUS suppressor: inactive; TDP43 rescue: inconclusive; Abeta rescue: inactive

Results for Cc1cccc(N(C)c2nc3ccccc3c3nnc(C)n23)c1 ?
FUS suppressor: inactive; TDP43 rescue: 22µM*; Abeta rescue: inactive

What do the screens show for `Cn1c(SCc2cccc(F)c2)nnc1-c1cnccn1`?
Mito fusion act: 1%; aSyn rescue: 1%; FUS suppressor: inactive; TDP43 rescue: 13%; Abeta rescue: inactive

Results for CCN(CC)C(=O)C1CCN(S(=O)(=O)c2c(C)noc2/C=C/c2cccc(C)c2)CC1 ?
Mito fusion act: -7%; aSyn rescue: 1%; FUS suppressor: 20µM*; TDP43 rescue: 0%; Abeta rescue: inactive

How did CSc1ccc(/C=C2\C=Cc3ccccc32)cc1 do in these assays?
aSyn rescue: 3%

What do the screens show for `Cc1cccc(C)c1-n1ncc(C(=O)NC2CCCC2)c1C1CCN(C(=O)OC(C)(C)C)CC1`?
FUS suppressor: inactive; TDP43 rescue: 19%; Abeta rescue: inactive

What do the screens show for `C[C@]12CC[C@H](O)CC1=CCC1C2CC[C@@]2(C)C1CC[C@@H]2NCc1ccccc1` (stereo not given in full)?
aSyn rescue: 1%; FUS suppressor: inactive; TDP43 rescue: 1.1µM*; Abeta rescue: inactive

Results for O=C(COC(=O)c1ccc2ncsc2c1)Nc1cccc(Cl)c1 ?
Mito fusion act: 19%; aSyn rescue: -9%; TDP43 rescue: inconclusive; Abeta rescue: inactive

Results for S=C(N/N=C/c1ccccc1)N1CCOCC1 ?
Mito fusion act: -3%; aSyn rescue: -8%; TDP43 rescue: 22µM*; Abeta rescue: inconclusive

What do the screens show for `CN(C(=O)c1ccc2c(c1)N(Cc1ccccc1F)C(=O)c1ccccc1S2(=O)=O)C1CCCCC1`?
FUS suppressor: 10µM*; TDP43 rescue: -4%; Abeta rescue: inactive

How did CC1CCn2c(nc3cc(C(=O)NCc4ccc(F)cc4)ccc32)C1 (stereo not given) do in these assays?
FUS suppressor: inactive; TDP43 rescue: 8%; Abeta rescue: inactive

How did CC(/C=C/c1ccco1)=N/NC(=O)c1ccccc1Cl do in these assays?
Mito fusion act: 0%; aSyn rescue: 4%; FUS suppressor: inconclusive; TDP43 rescue: -7%; Abeta rescue: inactive

What do the screens show for `Cc1cccc(Cn2cc(C(=O)c3ccccc3)c(=O)c3cc4c(cc32)OCO4)c1`?
FUS suppressor: inactive; TDP43 rescue: 35µM*; Abeta rescue: inactive

What do the screens show for `COc1cccc(C(=O)NC(=S)Nc2ccccc2N2CCOCC2)c1`?
Mito fusion act: 0%; aSyn rescue: 16%; TDP43 rescue: 13µM*; Abeta rescue: inactive

How did Cn1c(=O)c(Cc2ccccc2)c(O)c2ccccc21 do in these assays?
Mito fusion act: 1%; aSyn rescue: -1%; FUS suppressor: inactive; TDP43 rescue: -1%; Abeta rescue: inactive

Results for Cc1sc2ccccc2[n+]1CCCCI ?
aSyn rescue: 13%

How did Cc1ccccc1CC(=O)N1CCC(n2nnc3ncccc32)CC1 do in these assays?
FUS suppressor: inactive

How did O=S(=O)(NCCc1csc(-c2cccnc2)n1)c1ccc(Cl)s1 do in these assays?
Mito fusion act: 22%; aSyn rescue: -2%; FUS suppressor: inactive; TDP43 rescue: 14µM*; Abeta rescue: 11µM*

Results for COC(=O)c1ccc(/C=C(\C#N)C(=O)NC(C)c2ccccc2)cc1 (stereo not given) ?
Mito fusion act: -4%; aSyn rescue: inconclusive; FUS suppressor: inactive; TDP43 rescue: 13µM*; Abeta rescue: inactive

What do the screens show for `CNc1cccc(-c2cc(OC)c(OC)c(OC)c2)n1`?
aSyn rescue: -3%; FUS suppressor: inactive; TDP43 rescue: 9%; Abeta rescue: inactive

How did Cc1nc(NC(=O)c2c(-c3ccccc3)c(-c3ccccc3)nn(C)c2=O)sc1C do in these assays?
FUS suppressor: inactive; TDP43 rescue: 0%; Abeta rescue: inactive

Results for CCOC(=O)N1CCN(C(=O)C[C@H]2C(=O)N(Cc3ccc(OC)cc3)C3=CCCC[C@@]32C(=O)OCC)CC1 ?
FUS suppressor: inactive

What do the screens show for `Cc1ccccc1-c1ccc(CN2C(C(C)C)C(=O)N(Cc3cn(CCC4OCCO4)nn3)CCS2(=O)=O)cc1` (stereo not given)?
aSyn rescue: inconclusive; FUS suppressor: 10µM*; TDP43 rescue: inconclusive; Abeta rescue: inactive

What do the screens show for `COc1ccc(S[C@]2(C(=O)N3CCOCC3)CC(=O)N(P(=O)(OC)OC)[C@@H]2c2ccc(OC)cc2)cc1`?
FUS suppressor: inactive
